# Unmarked numbers belong to inactive results.
# Key:
# Experiment in all cases: log2 ratio of Biotin-Ahx-Ub-VS probe labelling (fragment/DMSO); higher = less target engagement (more negative = stronger competition), active = hit call of the paper (q ≤ 0.05, log2 ratio ≤ -1)
# Details in all cases: compound concentration: 200 uM; treatment time: 3 h
# [1] = biological target: T1, OTUD6B (UniProt Q8N6M0)
# T1 sequence (whole entry): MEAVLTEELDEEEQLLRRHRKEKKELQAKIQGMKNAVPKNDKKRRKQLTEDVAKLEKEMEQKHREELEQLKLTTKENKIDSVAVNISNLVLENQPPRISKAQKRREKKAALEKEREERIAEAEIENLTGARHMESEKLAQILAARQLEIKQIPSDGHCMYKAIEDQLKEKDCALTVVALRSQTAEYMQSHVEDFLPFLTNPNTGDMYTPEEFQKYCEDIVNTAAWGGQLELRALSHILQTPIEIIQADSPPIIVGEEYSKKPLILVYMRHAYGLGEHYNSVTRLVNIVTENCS
# Outline: (§1)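 Global-median-normalised Spectronaut label-free quantities were compared by unpaired t-test, and values are average log2 ratios of fragment over vehicle. Only proteins with ≥2 unique peptides were used. HEK293T lysate (495 µg per sample) was treated in triplicate with fragment at 200 µM or vehicle for 3 h and then with Biotin-Ahx-Ub-VS at 0.5 µM final for 1 h. Labelled DUBs were then NeutrAvidin-enriched, digested with LysC and trypsin, and run by diaPASEF LC-MS/MS.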
# [2] = biological target: T2, OTUD7B (UniProt Q6GQQ9)
# T2 sequence (whole entry): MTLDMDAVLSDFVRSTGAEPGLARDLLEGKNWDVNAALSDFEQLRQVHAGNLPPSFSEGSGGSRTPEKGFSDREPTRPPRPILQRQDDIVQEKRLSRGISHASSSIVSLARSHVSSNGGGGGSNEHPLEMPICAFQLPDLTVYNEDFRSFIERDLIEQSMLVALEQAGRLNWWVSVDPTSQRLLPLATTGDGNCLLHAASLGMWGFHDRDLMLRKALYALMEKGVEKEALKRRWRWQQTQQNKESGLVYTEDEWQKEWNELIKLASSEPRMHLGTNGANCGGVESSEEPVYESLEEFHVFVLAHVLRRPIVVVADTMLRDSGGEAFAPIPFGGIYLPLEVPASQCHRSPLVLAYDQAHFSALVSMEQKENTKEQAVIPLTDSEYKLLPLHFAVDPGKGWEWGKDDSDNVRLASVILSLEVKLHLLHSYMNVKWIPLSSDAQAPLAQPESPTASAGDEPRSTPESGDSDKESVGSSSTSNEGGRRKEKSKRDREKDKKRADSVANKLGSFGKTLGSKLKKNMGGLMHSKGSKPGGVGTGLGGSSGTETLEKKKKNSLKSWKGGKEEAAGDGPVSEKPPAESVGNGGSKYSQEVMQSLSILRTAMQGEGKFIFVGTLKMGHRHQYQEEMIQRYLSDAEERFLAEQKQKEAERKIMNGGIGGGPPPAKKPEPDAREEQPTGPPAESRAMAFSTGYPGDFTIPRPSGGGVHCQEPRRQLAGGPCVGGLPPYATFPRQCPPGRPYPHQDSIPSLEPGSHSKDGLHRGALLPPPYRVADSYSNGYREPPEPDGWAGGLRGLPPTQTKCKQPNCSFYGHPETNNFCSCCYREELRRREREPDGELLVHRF
# Outline: as §1
# [3] = biological target: PRPF8 (UniProt Q6P2Q9)
# Outline: as §1
# [4] = biological target: T3, PSMD7 (UniProt P51665)
# T3 sequence (whole entry): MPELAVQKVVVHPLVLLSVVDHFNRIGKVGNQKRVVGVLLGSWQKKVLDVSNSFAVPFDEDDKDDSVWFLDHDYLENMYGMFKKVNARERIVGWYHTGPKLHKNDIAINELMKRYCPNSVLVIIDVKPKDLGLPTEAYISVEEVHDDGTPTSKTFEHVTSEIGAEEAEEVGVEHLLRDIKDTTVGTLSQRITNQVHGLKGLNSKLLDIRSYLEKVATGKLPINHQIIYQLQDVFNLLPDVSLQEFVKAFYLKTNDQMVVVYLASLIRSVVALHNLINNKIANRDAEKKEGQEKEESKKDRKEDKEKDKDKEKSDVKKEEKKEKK
# Outline: as §1
# [5] = biological target: UCHL1 (UniProt P09936)
# Sequence of UCHL1 (P09936 whole entry, looked up): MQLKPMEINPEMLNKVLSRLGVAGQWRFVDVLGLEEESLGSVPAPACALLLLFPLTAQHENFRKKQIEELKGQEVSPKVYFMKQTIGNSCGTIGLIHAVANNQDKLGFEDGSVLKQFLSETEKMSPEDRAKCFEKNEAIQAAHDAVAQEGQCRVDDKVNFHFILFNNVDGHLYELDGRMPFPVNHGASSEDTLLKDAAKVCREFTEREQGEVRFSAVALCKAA
# Outline: as §1
# [6] = biological target: T4, UCHL3 (UniProt P15374)
# T4 sequence (whole entry): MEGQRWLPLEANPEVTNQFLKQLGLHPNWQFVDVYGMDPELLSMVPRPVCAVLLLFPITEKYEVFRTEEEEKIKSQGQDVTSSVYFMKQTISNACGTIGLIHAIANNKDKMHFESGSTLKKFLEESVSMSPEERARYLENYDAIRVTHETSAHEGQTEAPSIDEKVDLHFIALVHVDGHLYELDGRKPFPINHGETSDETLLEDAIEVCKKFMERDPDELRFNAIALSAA
# Outline: as §1
# [7] = biological target: T5, UCHL5 (UniProt Q9Y5K5)
# T5 sequence (whole entry): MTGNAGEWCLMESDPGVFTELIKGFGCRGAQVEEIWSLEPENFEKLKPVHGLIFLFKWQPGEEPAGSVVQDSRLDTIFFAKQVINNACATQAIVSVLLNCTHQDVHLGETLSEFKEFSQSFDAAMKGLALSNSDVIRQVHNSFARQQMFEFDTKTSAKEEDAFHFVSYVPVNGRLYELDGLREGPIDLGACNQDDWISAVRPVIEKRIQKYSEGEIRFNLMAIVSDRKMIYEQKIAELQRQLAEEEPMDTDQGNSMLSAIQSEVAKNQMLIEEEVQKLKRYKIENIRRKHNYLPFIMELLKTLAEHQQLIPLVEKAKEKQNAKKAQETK
# Outline: as §1
# [8] = biological target: USP10 (UniProt Q14694)
# Sequence of USP10 (Q14694 whole entry): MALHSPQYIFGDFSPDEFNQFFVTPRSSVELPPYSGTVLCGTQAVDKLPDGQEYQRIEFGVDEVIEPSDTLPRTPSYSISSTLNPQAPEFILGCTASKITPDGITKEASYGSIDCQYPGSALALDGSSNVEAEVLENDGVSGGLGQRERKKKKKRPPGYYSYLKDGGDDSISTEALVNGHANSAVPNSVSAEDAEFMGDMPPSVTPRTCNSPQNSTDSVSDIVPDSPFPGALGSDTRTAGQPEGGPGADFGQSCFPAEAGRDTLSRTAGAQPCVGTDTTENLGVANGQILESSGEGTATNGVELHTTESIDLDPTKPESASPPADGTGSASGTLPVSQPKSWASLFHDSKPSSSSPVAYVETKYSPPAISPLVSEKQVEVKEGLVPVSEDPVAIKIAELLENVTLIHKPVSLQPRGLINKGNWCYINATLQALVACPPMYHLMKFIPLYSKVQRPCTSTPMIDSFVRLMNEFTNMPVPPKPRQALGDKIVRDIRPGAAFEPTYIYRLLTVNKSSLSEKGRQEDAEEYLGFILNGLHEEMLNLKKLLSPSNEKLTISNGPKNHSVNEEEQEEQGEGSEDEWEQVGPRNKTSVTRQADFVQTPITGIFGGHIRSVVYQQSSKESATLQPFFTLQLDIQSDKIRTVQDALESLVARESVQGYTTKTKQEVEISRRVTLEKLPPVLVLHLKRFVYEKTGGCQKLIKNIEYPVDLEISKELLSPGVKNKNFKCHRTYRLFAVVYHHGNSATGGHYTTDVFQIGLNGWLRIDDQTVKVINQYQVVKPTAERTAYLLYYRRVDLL
# Outline: as §1
# [9] = biological target: T6, USP15 (UniProt Q9Y4E8)
# T6 sequence (whole entry): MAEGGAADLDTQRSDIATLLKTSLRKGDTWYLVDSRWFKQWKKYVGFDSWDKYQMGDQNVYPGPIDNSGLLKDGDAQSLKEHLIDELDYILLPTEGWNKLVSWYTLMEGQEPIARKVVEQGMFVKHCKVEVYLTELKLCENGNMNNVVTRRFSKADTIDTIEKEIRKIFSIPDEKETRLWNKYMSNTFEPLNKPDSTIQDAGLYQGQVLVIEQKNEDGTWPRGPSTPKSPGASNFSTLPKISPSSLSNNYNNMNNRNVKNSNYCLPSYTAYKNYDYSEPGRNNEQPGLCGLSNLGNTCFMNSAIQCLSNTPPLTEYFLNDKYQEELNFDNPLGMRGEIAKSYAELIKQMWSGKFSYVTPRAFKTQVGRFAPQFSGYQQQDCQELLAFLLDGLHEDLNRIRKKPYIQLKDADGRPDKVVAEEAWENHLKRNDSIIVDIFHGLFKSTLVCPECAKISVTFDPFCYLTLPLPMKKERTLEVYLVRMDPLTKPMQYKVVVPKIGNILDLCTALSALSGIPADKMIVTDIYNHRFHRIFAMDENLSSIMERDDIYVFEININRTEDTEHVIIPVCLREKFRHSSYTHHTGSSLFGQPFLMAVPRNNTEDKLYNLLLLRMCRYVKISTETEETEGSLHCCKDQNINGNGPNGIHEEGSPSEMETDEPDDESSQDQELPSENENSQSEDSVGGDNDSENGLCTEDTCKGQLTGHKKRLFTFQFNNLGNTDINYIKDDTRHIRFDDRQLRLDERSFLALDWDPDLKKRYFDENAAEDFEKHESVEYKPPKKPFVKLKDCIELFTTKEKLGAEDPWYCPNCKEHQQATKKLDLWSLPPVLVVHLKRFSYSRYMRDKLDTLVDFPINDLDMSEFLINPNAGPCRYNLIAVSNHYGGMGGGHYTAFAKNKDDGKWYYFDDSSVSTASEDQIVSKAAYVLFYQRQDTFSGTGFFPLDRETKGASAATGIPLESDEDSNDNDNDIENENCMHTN
# Outline: as §1
# [10] = biological target: USP16 (UniProt Q9Y5T5)
# Sequence of USP16 (Q9Y5T5 whole entry, looked up): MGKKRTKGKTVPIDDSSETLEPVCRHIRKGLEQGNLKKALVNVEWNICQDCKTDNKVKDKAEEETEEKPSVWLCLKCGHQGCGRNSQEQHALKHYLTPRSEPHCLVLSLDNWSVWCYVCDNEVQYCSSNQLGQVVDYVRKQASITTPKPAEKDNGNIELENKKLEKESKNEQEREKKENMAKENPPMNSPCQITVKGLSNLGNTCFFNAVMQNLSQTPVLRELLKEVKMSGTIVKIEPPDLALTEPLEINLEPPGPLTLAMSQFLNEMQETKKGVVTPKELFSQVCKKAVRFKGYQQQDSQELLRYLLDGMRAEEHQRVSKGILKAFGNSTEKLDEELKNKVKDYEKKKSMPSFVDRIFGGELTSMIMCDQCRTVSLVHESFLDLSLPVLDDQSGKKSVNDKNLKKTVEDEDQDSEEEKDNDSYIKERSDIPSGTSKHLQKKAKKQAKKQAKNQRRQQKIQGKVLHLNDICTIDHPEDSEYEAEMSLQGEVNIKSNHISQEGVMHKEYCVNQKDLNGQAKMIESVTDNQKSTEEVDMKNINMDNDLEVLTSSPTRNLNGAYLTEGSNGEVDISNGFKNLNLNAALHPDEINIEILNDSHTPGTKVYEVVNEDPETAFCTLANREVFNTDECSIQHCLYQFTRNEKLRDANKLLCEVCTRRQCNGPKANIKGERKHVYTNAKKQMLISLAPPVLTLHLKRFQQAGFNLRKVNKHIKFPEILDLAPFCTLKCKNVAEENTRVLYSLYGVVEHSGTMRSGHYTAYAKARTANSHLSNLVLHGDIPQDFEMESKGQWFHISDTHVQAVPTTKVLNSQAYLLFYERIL
# Outline: as §1
smiles,measurement,setting,value
Cc1ccc(CNC(=O)CCl)nc1C.Cl,log2 ratio of Biotin-Ahx-Ub-VS probe labelling,[1],0.146
same,log2 ratio of Biotin-Ahx-Ub-VS probe labelling,[2],-0.314
same,log2 ratio of Biotin-Ahx-Ub-VS probe labelling,[3],0.14
same,log2 ratio of Biotin-Ahx-Ub-VS probe labelling,[4],-0.305
same,log2 ratio of Biotin-Ahx-Ub-VS probe labelling,[5],-1.07 (active)
same,log2 ratio of Biotin-Ahx-Ub-VS probe labelling,[6],0.499
same,log2 ratio of Biotin-Ahx-Ub-VS probe labelling,[7],-0.0227
same,log2 ratio of Biotin-Ahx-Ub-VS probe labelling,[8],-0.0933
same,log2 ratio of Biotin-Ahx-Ub-VS probe labelling,[9],0.144
same,log2 ratio of Biotin-Ahx-Ub-VS probe labelling,[10],0.174

# Source: the supplement of paper PMC11732987, “Enantioselective OTUD7B fragment discovery through chemoproteomics screening and high-throughput optimisation” (Communications Chemistry, 2025)
